IP6K1 inh – IP6K1 kinase inhibition; IP6K1 kinase, ADP-Glo luminescence, 2 h; hits give low values; activity change, % (series mostly up to about 58 µM); 0.81% of 140,000 active; in the data active = activity change below about -25%; also: % is scaled to controls: 0 for no effect and ±100 for the full control effect
Target sequence (Q92551 whole entry, looked up): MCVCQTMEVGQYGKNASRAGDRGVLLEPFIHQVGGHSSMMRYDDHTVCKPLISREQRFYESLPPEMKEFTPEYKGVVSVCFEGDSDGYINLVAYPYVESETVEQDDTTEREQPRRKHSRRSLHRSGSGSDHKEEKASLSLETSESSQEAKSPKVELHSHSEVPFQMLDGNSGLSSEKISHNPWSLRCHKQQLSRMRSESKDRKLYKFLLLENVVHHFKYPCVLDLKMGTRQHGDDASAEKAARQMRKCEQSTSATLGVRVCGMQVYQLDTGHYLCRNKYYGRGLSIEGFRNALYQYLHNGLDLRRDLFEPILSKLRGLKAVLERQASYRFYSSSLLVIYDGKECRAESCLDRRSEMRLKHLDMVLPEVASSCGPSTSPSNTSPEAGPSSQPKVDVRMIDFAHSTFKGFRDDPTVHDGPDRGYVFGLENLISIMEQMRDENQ
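ADP-Glo luminescence measures ADP made by human IP6K1 during a 2 h RT reaction with ATP/IP6 (mix at 1.3 mM/130 uM); top library doses 57.5 and 19.1 uM final.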
HEK293 viab – reduces viability of HEK-293 SNCA reporter cells; HEK-293-SNCA-luc viability, GF-AFC fluorescence, 24 h; Potency, µM (titrated, usually from 57.1 µM), inactives show at the highest dose activity change, negative = cytotoxicity, actives largely listed as cytotoxic; 0.12% of 150,000 active;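 also: potency is read from the fitted curve at half-maximal effect; 0% = DMSO-treated cells and -100% = medium-only wells without cells; nearly all actives have a fitted effect of over 30% in size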
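Cytotoxicity counterscreen: after 24 h compound treatment of genome-edited SNCA-luciferase HEK-293 cells, live-cell protease substrate GF-AFC read by fluorescence after 30 min; activity scaled between DMSO (0%) and medium-only (-100%), curves Hill-fitted.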
KDM5B inh – KDM5B demethylase inhibition; KDM5B demethylase, FDH-coupled NADH fluorescence (FDH is formaldehyde dehydrogenase); Potency, µM (highest dose often 57.7 µM), most hits filed as inhibitors; 2.6% of 220,000 active; AID 1347165; also: potency is read from the fitted curve at half-maximal effect; 0% is about no effect; nearly all actives have a fitted effect of over 70% in size
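Coupled FDH/NAD⁺ fluorescence readout. KDM5BΔAP 200 nM final; compound titration, 10 min RT preincubation; substrate mix 12.5 µM H3K4me3, 25 µM 2-OG, 50 µM Fe(II), 100 µM ascorbate, 0.25 mM NAD⁺, 0.25 U/mL FDH; ΔRFU over 30 min.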
SNCA expr inh – SNCA gene expression inhibition; HEK-293 SNCA-luciferase knock-in, luminescence, 24 h; Potency, µM (top dose mostly 57.2 µM), inactives show at the highest dose activity change, negative = inhibition, hits mostly inhibitors; 0.17% of 140,000 active;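 also: potency is read from the fitted curve at half-maximal effect; plate controls were DMSO cells for no effect and cell-free wells for full effect; nearly all actives have a fitted effect of over 45% in size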
* hit, by the source's call; i = inactive; u = inconclusive; x = no result shown; [ ] = remark or other dose. Most compounds without a hit are left out; they make up all but 2.8% or so of the library. Unless noted, calls follow the shape of the dose curve; as a rule, active = well fitted curve in the direction sought with a large enough effect; inconclusive = small, poorly fitted or top-dose-only effect, or another doubt; inactive = no such curve, though single readings can be large; an effect the other way counts as inactive or inconclusive.

SMILES	IP6K1 inh	HEK293 viab	KDM5B inh	SNCA expr inh
Cc1cc(C)c(CNC(=O)c2cc(-c3ccccc3C)cc3ncn(C)c23)c(=O)[nH]1	-6	-11%[87.6 µM]	u	-16%[87.6 µM]
Cc1ccc(-c2nnc(SCc3cccc(C#N)c3)o2)cc1	-3	-6%	i	14%
COCC1CN(C)CC12CCN(Cc1ccc(F)c(Cl)c1)CC2 (configuration not stated)	23	-6%	28µM*	13%
Cc1csc(NC(=O)c2cnc3c(c2)N(C(=O)Cc2ccc(C(C)C)cc2)CCC3)n1	2	u	32µM*	u
Cc1cn2nc(C(=O)NCc3ccncc3)cc2c(N2CCSCC2)n1	-4	27%	i	-4%
O=C1[C@H]2CC[C@H](CN(Cc3cccc(N4CCOCC4)c3)C2)N1CC1CCC1	25	-19%	i	-21%
O=C(COc1cc(O)c2c(=O)cc(-c3ccccc3)oc2c1)Nc1ccc(O)cc1	x	x	i	x
COc1ccc(-c2nccn3cc(C(=O)NCCc4ccccn4)nc23)cc1	16	-3%	25µM*	-5%
O=C1N(Cc2ccccc2F)CCOC12CCN(Cc1ccccc1)CC2	8	8%[87.6 µM]	u	9%[87.6 µM]
Cc1noc(-c2cccn3c(CNC(=O)c4ccoc4)nnc23)n1	5	-1%	28µM*	-11%
O=C(Nc1ccc2c(c1)CCC2)N1CCc2c(nc3cc(-c4ccccc4)[nH]n3c2=O)C1	42	7%	11µM*	-9%
CCCCc1ccc(NC(=O)CN2C(=O)NC(c3ccc(Cl)cc3)C3=C2COC3=O)cc1 (configuration not stated)	5	u	i	13µM*
O=C(Cc1c[nH]c2ncc(-c3ccsc3)cc12)N1CCOCC1	-14	6%[87.6 µM]	32µM*	0%[87.6 µM]
O=C(Nc1ccc(-c2nc3ccccc3o2)cc1)c1ccc2ccccc2c1	x	x	i	x
COC[C@@H]1CN(c2ncccn2)C[C@H]1C(=O)NCc1c(C)n[nH]c1C	0	-14%	28µM*	25%
CNC(=O)c1cc(-c2cnn(C)c2C)cc2c1OCCN2Cc1cccnc1	-18	u	35µM*	13%[87.6 µM]
N#Cc1cccc(C(=O)NCc2nnc3ccc(-c4ccc(F)cc4)nn23)c1	13	-15%	28µM*	-8%
CC(=O)N1CCCC2(C1)Nc1cccnc1NC2=NCc1ccccc1 (configuration not stated)	1	-4%	u	4%
CC(=O)N1CCC[C@@]2(CCN(c3ncccn3)C2)C1	x	-1%	x	12%
Cn1ccc(NC(=O)c2cc(-c3ccccc3F)cc3c2OCCN3Cc2cccnc2)n1	-17	-19%	28µM*	-39%
O=C(Nc1ccccc1C(F)(F)F)c1nc2ccccc2nc1N1CCCC1	x	x	i	x
COCc1c(C(=O)N[C@@H]2CN(c3ncccn3)C[C@H]2CN(C)C)noc1C	4	4%	28µM*	5%
C#CCNC(=O)[C@H]1O[C@H](CCN(C)CCc2ccccc2)CC[C@@H]1O	8	-3%[87.6 µM]	i	-22%[87.6 µM]
Cc1ccc2c(c1)OC(c1ccc3c(c1)OCCO3)CC2=O (configuration not stated)	x	x	i	x
CNc1ccc(-c2noc([C@@H]3CCCN3Cc3cccc(OC)c3)n2)cn1	1	-8%[87.6 µM]	u	41%[87.6 µM]
SMILES	IP6K1 inh	HEK293 viab	KDM5B inh	SNCA expr inh
CN1CCCN(C(=O)CCC[C@@H]2[C@H]3CCCN4CCC[C@@H](CN2Cc2ccccc2)[C@@H]34)CC1	-6	u	i	-3%
CCNC(=O)N[C@H]1CO[C@H]2[C@@H]1OC[C@@H]2Nc1nccc(-c2cccc(F)c2)n1	-10	2%[87.6 µM]	32µM*	u
CCCOc1nccnc1NC1CCN(C(=O)NCC)CC1	3	-9%	28µM*	u
CSCC(=O)Nc1nn(-c2ccc(F)cc2)c2cccc(N3CCOCC3)c12	35	u	25µM*	69%
CN1CC2(CCN(Cc3cccn3C)CC2)CC1C(=O)N1CCOCC1 (configuration not stated)	-8	0%	16µM*	14%
C[C@@H]1O[C@@H](O[C@@H]2\C=C/C=C\C=C/C=C\C[C@H](C)OC(=O)/C=C\[C@H]3O[C@@H]3C[C@H](O)C[C@]3(O)C[C@@H](O)[C@@H](C(=O)O)[C@H](C2)O3)[C@H](O)[C@H](N)[C@@H]1O	-17	2%	x	x
